# Test results reported in PubChem BioAssay (NCATS).
# Results filed as inconclusive are left out. Active and inactive are the calls of the source. Unless noted, calls follow the shape of the dose curve; as a rule, active = well fitted curve in the direction sought with a large enough effect; inconclusive = small, poorly fitted or top-dose-only effect, or another doubt; inactive = no such curve, though single readings can be large; an effect the other way counts as inactive or inconclusive.
# Target: 3',5'-cyclic-AMP phosphodiesterase 4B (Homo sapiens) (UniProt Q07343)
# Sequence (Q07343 whole entry, looked up): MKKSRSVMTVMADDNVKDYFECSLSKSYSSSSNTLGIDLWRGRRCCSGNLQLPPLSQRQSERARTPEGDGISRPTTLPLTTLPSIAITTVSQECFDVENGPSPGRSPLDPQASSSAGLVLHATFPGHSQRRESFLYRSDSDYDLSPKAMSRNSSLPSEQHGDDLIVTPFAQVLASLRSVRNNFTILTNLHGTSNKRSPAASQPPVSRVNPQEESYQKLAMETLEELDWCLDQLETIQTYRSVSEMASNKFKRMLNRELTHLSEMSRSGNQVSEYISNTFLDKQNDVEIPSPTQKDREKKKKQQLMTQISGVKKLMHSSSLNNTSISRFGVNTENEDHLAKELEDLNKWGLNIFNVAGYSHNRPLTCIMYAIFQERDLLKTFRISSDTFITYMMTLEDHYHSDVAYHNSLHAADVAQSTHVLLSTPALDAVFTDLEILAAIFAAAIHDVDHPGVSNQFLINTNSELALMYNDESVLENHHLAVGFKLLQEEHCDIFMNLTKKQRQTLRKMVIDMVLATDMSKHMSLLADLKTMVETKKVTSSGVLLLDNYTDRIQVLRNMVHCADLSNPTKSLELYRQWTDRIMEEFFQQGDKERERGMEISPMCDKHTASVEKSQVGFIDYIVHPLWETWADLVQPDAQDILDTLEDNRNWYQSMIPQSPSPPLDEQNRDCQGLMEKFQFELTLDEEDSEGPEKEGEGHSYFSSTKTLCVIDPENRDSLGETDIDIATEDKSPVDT
# Assay: qHTS Assay for Inhibitors of PDE-IV (AID 607; active = well fitted activation curve with a large enough effect in the main read-out, with a control signal flat, not every such curve was filed as active; also: % of control where 0% means no effect)
# Conditions: HEK293 ACTOne CNG channel cells, membrane potential fluorescence; series mostly up to 22.9 µM; activation (PDE inhibition): at the top concentration
# How it was run: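 Live HEK293 cells with a modified cyclic nucleotide-gated (CNG) channel report intracellular cAMP via membrane-potential dye fluorescence (ex 535/em 590 nm). Endogenous PDE-IV was targeted. Compounds were tested at up to 22.9 uM final; RO 20-1724 100 uM served as control.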
row,Compound,activation (PDE inhibition)
1,COC(=O)[C@@]1(Cc2ccc(OC)cc2)[C@H]2c3cc(C(=O)N(C)C)n(Cc4ccccc4)c3C[C@H]2CN1C(=O)c1ccccc1,-3.04% (inactive)
2,COC(=O)[C@@]1(Cc2ccc(OC)cc2)[C@H]2c3cc(C(=O)N4CCCC4)n(Cc4ccc(C)o4)c3C[C@H]2CN1C(=O)c1ccccc1,22.3% (inactive)
3,CCC/C=C(\CCC)C(NC(=O)CCc1ccccc1)c1ccc(C(F)(F)F)cc1 (stereo not given),-2.42% (inactive)
4,COC(=O)[C@@]1(Cc2ccc(F)cc2)[C@H]2c3cc(C(=O)N(C)C)n(CC4CC4)c3C[C@H]2CN1C(=O)c1ccccc1,13.2% (inactive)
5,COC(=O)[C@H]1[C@@H]2C[C@H]3c4[nH]c5ccccc5c4CCN3C[C@@H]2CC[C@@H]1O,-2.06% (inactive)
6,COC(=O)[C@@]1(Cc2ccc(OC)cc2)[C@H]2c3cc(C(=O)N4CCCC4)n(CCc4ccccn4)c3C[C@H]2CN1C(=O)c1ccccc1,2.54% (inactive)
7,COC(=O)[C@@]1(Cc2ccc(F)cc2)[C@H]2c3cc(C(=O)N(C)C)n(Cc4ccccc4)c3C[C@H]2CN1C(=O)c1ccccc1,-2.62% (inactive)
8,CCCC/C=C/C(NC(=O)CCc1ccccc1)c1ccccc1 (stereo not given),-4.82% (inactive)
9,COC(=O)[C@@]1(Cc2ccc(OC)cc2)[C@H]2c3cc(C(=O)N(C)C)n(Cc4ccc(C)c(F)c4F)c3C[C@H]2CN1C(=O)c1ccccc1,-33.3% (inactive)
10,CCCC/C=C/C(NC(=O)OCc1ccccc1Cl)c1ccccc1 (stereo not given),17.9% (inactive)
11,COC(=O)[C@@]1(Cc2ccc(OC)cc2)[C@H]2c3cc(C(=O)N4CCCC4)n(CCCNc4ncc(C(F)(F)F)cc4Cl)c3C[C@H]2CN1C(=O)c1ccccc1,1.75% (inactive)

# Tested on: not listed separately
# Assay: qHTS for Inhibitors of the vitamin D receptor (VDR): Hit Validation using a Texas Red Assay (AID 602201); also: potency is read from the fitted curve at half-maximal effect; as to activity, negative = inhibition: % is scaled to controls: 0 for no effect and ±100 for the full control effect
# Conditions: VDR coregulator binding, Texas Red fluorescence polarization, agonist-bound VDR ligand-binding domain; series mostly up to 57.1 µM; activity, negative = inhibition: at the top concentration
# How it was run: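 Fluorescence polarization with 1.5 uM VDR-LBD, LG19078 and 7 nM Texas Red (final). After 2 hours at ambient temperature, read at Ex 595 nm/Em 615 nm.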
Compound,Potency,"activity, negative = inhibition"
C#CCOc1c(Cl)cc(/C=C2/C(=O)ON=C2C)cc1OCC,15.8 µM (active),
CC(C)(C)c1nnc(NS(=O)(=O)c2ccc([N+](=O)[O-])cc2)s1,25.1 µM (active),
O=[N+]([O-])c1c(Nc2ccc(O)cc2)cc(Cl)c2nonc12,3.16 µM (active),
C[C@@H](NC(=O)OC(C)(C)C)c1nnc(S(=O)(=O)Cc2ccccc2)o1,11.2 µM (active),
CC(=O)N(C1=C(Cl)C(=O)c2ccccc2C1=O)c1ccc(C(=O)O)cc1,3.55 µM (active),
O=C(O)CN1C(=O)/C(=C\c2cc(Br)ccc2OCc2ccc(F)cc2)SC1=S,,-9.84% (inactive)
CCSc1nnc(NC(=O)c2nc(S(=O)(=O)Cc3ccc(F)cc3)ncc2Cl)s1,3.16 µM (active),
COc1ccc(OC)c(-c2c3cc(O)c(=O)cc-3oc3cc(O)c(O)cc23)c1,8.91 µM (active),
O=S1OC(c2ccccc2)c2cc(Cl)ccc21 (stereo not given),7.08 µM (active),
Cc1cc2nc3ccc(N(C)C)cc3nc2cc1N,3.55 µM (active),
O=C(/C=C/c1cccc([N+](=O)[O-])c1)c1ccc2c(c1)OCCO2,14.1 µM (active),
COC(=O)c1ccccc1NC(=O)c1nc(S(=O)(=O)Cc2ccccc2)ncc1Cl,3.16 µM (active),
CS(=O)(=O)c1nc(-c2ccccc2)cc(C(F)(F)F)n1,10 µM (active),
CCOc1cc(/C=C\c2[nH]c(=O)[nH]c(=O)c2[N+](=O)[O-])ccc1OC(C)CC (stereo not given),,-16.1% (inactive)
Cc1nc2c3cc(F)ccc3n(Cc3ccccc3)c2s1,,-12.9% (inactive)
O=C(Nc1cc(S(=O)(=O)N2CCOCC2)ccc1N1CCCC1)c1ccc(Cl)cc1,20 µM (active),
COc1ccc(N2C(=O)C(Cl)=C(Oc3cccc(OC)c3)C2=O)cc1,2.82 µM (active),

# Target: Luciferin 4-monooxygenase (Photinus pyralis) (UniProt P08659)
# Sequence (P08659 whole entry, looked up): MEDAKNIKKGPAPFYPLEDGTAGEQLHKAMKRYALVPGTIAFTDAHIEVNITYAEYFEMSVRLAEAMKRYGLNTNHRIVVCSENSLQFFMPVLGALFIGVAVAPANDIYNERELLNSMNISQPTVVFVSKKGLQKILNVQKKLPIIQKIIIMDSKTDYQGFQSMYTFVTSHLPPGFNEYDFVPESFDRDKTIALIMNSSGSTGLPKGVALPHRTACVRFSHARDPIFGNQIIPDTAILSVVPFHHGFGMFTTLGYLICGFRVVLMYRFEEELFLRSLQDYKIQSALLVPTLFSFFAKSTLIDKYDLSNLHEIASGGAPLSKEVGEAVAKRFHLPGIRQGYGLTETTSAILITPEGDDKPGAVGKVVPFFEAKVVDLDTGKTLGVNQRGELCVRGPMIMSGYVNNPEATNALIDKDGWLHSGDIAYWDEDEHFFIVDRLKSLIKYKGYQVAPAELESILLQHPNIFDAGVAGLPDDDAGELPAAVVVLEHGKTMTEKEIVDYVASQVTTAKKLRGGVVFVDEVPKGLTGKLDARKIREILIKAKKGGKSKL
# Assay: Biochemical firefly luciferase enzyme assay for NPC (AID 624030);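 also: purified P. pyralis luciferase at 10 nM with luciferin and ATP substrate; 0% = DMSO and -100% = full luciferase inhibition by PTC124 control; nearly all actives have a fitted effect of over 70% in size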
# Conditions: purified P. pyralis luciferase, luminescence, 5 min; series mostly up to 58.6 µM; activity change, negative = inhibition: at the top concentration
# How it was run: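 Purified P. pyralis luciferase at 10 nM in 50 mM Tris Acetate (final), luminescence read within 5 minutes of enzyme addition to compounds. Activity normalised to PTC124 versus DMSO; concentration-response curves classed by r2, magnitude and activity.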
row,Compound,"activity change, negative = inhibition"
1,CC(=O)O[C@@H]1C(=O)O[C@H]2[C@@H]1OC(=O)[C@@H]2OC(C)=O,-14.5% (inactive)
2,CO[C@]1(NC(=O)Cc2cccs2)C(=O)N2C(C(=O)O)=CC(COC(N)=O)S[C@H]21 (stereo not given in full),-6.72% (inactive)
3,c1cnc2cc3c(cc2n1)[C@@H]1CNC[C@@H]3C1,1.04% (inactive)
4,CCCCC(=O)OCC(=O)[C@H]1[C@H](C)C[C@@H]2[C@@H]3C[C@@H](F)C4=CC(=O)C=C[C@]4(C)[C@@]3(F)[C@@H](O)C[C@@]21C,-2.37% (inactive)
5,CCN1CCC[C@@H]1CNC(=O)c1cc(S(=O)(=O)CC)ccc1OC,-2.47% (inactive)
6,CC[C@H]1OC(=O)[C@H](C)[C@@H](O[C@H]2C[C@@](C)(OC)[C@@H](O)[C@H](C)O2)[C@H](C)[C@@H](O[C@@H]2O[C@H](C)C[C@H](N(C)C)[C@H]2O)[C@](C)(O)C[C@@H](C)[C@@H]2N[C@@H](COCCOC)O[C@H]([C@H]2C)[C@]1(C)O,-0.0397% (inactive)
7,O=CC(O)C(O)C(O)C(O)CO (stereo not given),-0.114% (inactive)
8,Cc1c(N)nc([C@@H](CC(N)=O)NC[C@H](N)C(N)=O)nc1C(=O)N[C@H](C(=O)N[C@@H](C)[C@@H](O)[C@@H](C)C(=O)N[C@H](C(=O)NCCc1nc(-c2nc(C(=O)NCCCN[C@H](C)c3ccccc3)cs2)cs1)[C@H](C)O)[C@@H](O[C@H]1O[C@@H](CO)[C@H](O)[C@@H](O)[C@H]1O[C@H]1O[C@@H](CO)[C@@H](O)[C@H](OC(N)=O)[C@H]1O)c1cnc[nH]1,1.68% (inactive)
9,CC(CSC(=O)c1ccccc1)C(=O)N1CC(Sc2ccccc2)CC1C(=O)O (stereo not given),-1.79% (inactive)
10,COc1cc2c(cc1OC)[C@@H](Cc1cc(OC)c(OC)c(OC)c1)[N@+](C)(CCCOC(=O)CC/C=C/CCC(=O)OCCC[N@+]1(C)CCc3cc(OC)c(OC)cc3[C@H]1Cc1cc(OC)c(OC)c(OC)c1)CC2,4.86% (inactive)
11,CC(=O)OCC(=O)[C@@]1(O)[C@H](C)C[C@H]2C3C[C@H](F)C4=CC(=O)C=CC4(C)C3[C@@H](O)CC21C (stereo not given in full),0.599% (inactive)
12,CC12C=CC(=O)C=C1CCC1C2C(O)CC2(C)C1CCC2(O)C(=O)COC(=O)CCC(=O)O (stereo not given),-0.0354% (inactive)
